# Results as given in PubChem BioAssay (NCI).
# Values joined by “and” are separate entries in the source; they are usually repeats but may differ in a detail not shown here. Equal values may be shown once. This is part of a sample that, as a whole, favours compounds with a hit. Of some 79,000 tested, about 15% had one in any assay. Where a structure was tested more than once in an assay, its records may differ in their call. Active and inactive are the calls of the source. Cut-off read from the data, not from the text of the source: active = growth inhibition above about 70%; inactive = the rest. Where a SMILES comes first, the peptide text is derived from it. [ ]: non-standard residue; d: D form. ξ: configuration not given here. ξF = NC(Cc1ccccc1)C(=O)O
# Assays:
# [1] = NCI Yeast Anticancer Drug Screen. Data for the rad50 strain (AID 155);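 note: 0% = growth of vehicle-only cultures of the same strain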; settings: S. cerevisiae rad50 strain growth inhibition; at 50.0 µM; stronger effect = higher value
# Procedure, shortened: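 Relative growth inhibition (compound vs vehicle) was measured in yeast with a defined repair-gene alteration.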
# [2] = NCI Yeast Anticancer Drug Screen. Data for the mec2-1 strain (AID 157); settings: S. cerevisiae mec2-1 strain, at 50.0 µM, stronger effect = higher value
# Procedure, shortened: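 Strain: mec2-1 (DNA repair/cell cycle alteration). Compound exposure, then growth measured; inhibition expressed relative to vehicle.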
# [3] = NCI Yeast Anticancer Drug Screen. Data for the sgs1 mgt1 strain (AID 161);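 note: 0% = growth of cultures given vehicle only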; settings: S. cerevisiae sgs1 mgt1 strain, at 50.0 µM, stronger effect = higher value
# Procedure, shortened: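 Genetically altered yeast, compound exposure, growth inhibition relative to vehicle.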
# [4] = NCI Yeast Anticancer Drug Screen. Data for the cln2 rad14 strain (AID 165);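 note: 0% = growth equal to vehicle treated cultures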; settings: S. cerevisiae cln2 rad14 strain, at 50.0 µM, stronger effect = higher value
# Procedure, shortened: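 Compounds are applied to the cln2 rad14 yeast strain, and growth is then compared with that of vehicle-treated cultures to give inhibition.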
# [5] = NCI Yeast Anticancer Drug Screen. Data for the bub3 strain (AID 167); settings: S. cerevisiae bub3 mutant strain, at 50.0 µM, stronger effect = higher value
# Procedure, shortened: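 Screening used yeast with an engineered genetic alteration affecting cell cycle control. Compound-exposed cultures were compared with vehicle cultures, and reduced growth was taken as inhibition.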
# [6] = NCI Yeast Anticancer Drug Screen. Data for the mlh1 rad18 strain (AID 175); settings: S. cerevisiae mlh1 rad18 strain growth inhibition; at 50.0 µM; stronger effect = higher value
# Procedure, shortened: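 Read-out is yeast growth inhibition, calculated against vehicle-only controls. The compound was applied to a strain engineered with DNA damage repair alterations.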
SMILES,growth inhibition [1],growth inhibition [2],growth inhibition [3],growth inhibition [4],growth inhibition [5],growth inhibition [6]
NNc1nc2c(N)ncnc2n1C1OC(CO)C(O)C1O (configuration not stated),-7% (inactive) and 14% (inactive),-5.05% (inactive) and 15.8% (inactive),17.4% (inactive) and 4.95% (inactive),-21.1% (inactive) and 15.2% (inactive),14.8% (inactive) and 13.1% (inactive),-5.95% (inactive) and 10.6% (inactive)
NCC(=O)NC(Cc1ccccc1)C(=O)O (configuration not stated) (H-Gly-[ξF]-OH),-28.9% (inactive) and -14.6% (inactive),-14.6% (inactive) and -12.2% (inactive),-1% (inactive) and -20.6% (inactive),-3.9% (inactive) and -2.65% (inactive),-8.25% (inactive) and -10% (inactive),-3.75% (inactive) and -13.3% (inactive)
Cc1c2cc(O)c(=O)cc-2oc2cc(O)c(O)cc12,45.9% (inactive) and 30.5% (inactive),29.6% (inactive) and 6.2% (inactive),36.1% (inactive) and 50.1% (inactive),20.9% (inactive) and 31.9% (inactive),36.7% (inactive) and 47.6% (inactive),40.1% (inactive) and 34.9% (inactive)
O=C1NC(CCCl)C(=O)NC1CCCl (configuration not stated),1.6% (inactive) and -0.7% (inactive),-2.05% (inactive) and 4.55% (inactive),-16.1% (inactive) and -3.55% (inactive),-10.2% (inactive) and -7.55% (inactive),-1.45% (inactive) and 2.4% (inactive),1.6% (inactive) and -1.35% (inactive)
O=C(O)C1C2OC(C(Br)C2Br)C1C(=O)O (configuration not stated),-12.3% (inactive) and -7.9% (inactive),15.1% (inactive) and -12.1% (inactive),-2.45% (inactive) and -26.4% (inactive),71.8% (active) and 12.1% (inactive),94.5% (active) and -11.8% (inactive),13.9% (inactive) and -0.15% (inactive)
O=c1[nH]c(CCc2ccccc2)nc2ccccc12,-5.1% (inactive) and -47.5% (inactive),7.85% (inactive) and -42.1% (inactive),-7.2% (inactive) and -23.5% (inactive),-38% (inactive) and -11.1% (inactive),-26.8% (inactive) and -31.9% (inactive),-2.8% (inactive) and -4.05% (inactive)
O=C(O)c1cccnc1,18.2% (inactive) and 13.2% (inactive),5.35% (inactive) and -7.8% (inactive),-4.15% (inactive) and -10% (inactive),2.65% (inactive) and -2.6% (inactive),5.65% (inactive) and -0.1% (inactive),18.5% (inactive) and 16.7% (inactive)
Cc1ccc(S/C=C/C(=O)O)cc1,-3% (inactive) and 19.8% (inactive),18.5% (inactive) and -0.1% (inactive),16.1% (inactive) and 20.4% (inactive),7.7% (inactive) and 19.2% (inactive),-0.1% (inactive) and -6.05% (inactive),20.6% (inactive) and 5.45% (inactive)
CC(CC(=O)O)C(C(=O)O)C(=O)O (configuration not stated),0.4% (inactive) and 7.6% (inactive),-25.9% (inactive) and 2.4% (inactive),-33.5% (inactive) and -16.6% (inactive),-32.2% (inactive) and 0.4% (inactive),-21.8% (inactive) and 8.7% (inactive),-18.3% (inactive) and -7.75% (inactive)
COc1ccc(NS(=O)(=O)c2ccccc2)cc1,-3.55% (inactive) and -19.6% (inactive),-2.7% (inactive) and -17.2% (inactive),-3.2% (inactive) and -6.95% (inactive),-20.7% (inactive) and -48.8% (inactive),1.55% (inactive) and 8.9% (inactive),-6.3% (inactive) and -9.8% (inactive)
NC(N)=N/N=C(/C=N/N=C(N)N)C(O)C(O)CO (configuration not stated),-11% (inactive) and -10.4% (inactive),-1.95% (inactive) and -8.1% (inactive),-7.6% (inactive) and 3.3% (inactive),-39.3% (inactive) and -17.4% (inactive),-18.1% (inactive) and -13.7% (inactive),-20.4% (inactive) and -19.9% (inactive)
O=C(O)/C=C/c1ccccc1,15.1% (inactive) and 41.8% (inactive),16.6% (inactive) and 2.4% (inactive),27.5% (inactive) and 7.65% (inactive),14.8% (inactive) and 7.35% (inactive),4.1% (inactive) and 19.3% (inactive),22.2% (inactive) and 31.9% (inactive)
O=C(NC(=O)c1cn(C2OC(CO)C(O)C2O)c(=O)[nH]c1=O)OCc1ccccc1 (configuration not stated),-3.55% (inactive) and -14.8% (inactive),-4.8% (inactive) and 23.7% (inactive),-25.6% (inactive) and -8.85% (inactive),11.1% (inactive) and 20.3% (inactive),-19.6% (inactive) and -17.8% (inactive),-19.6% (inactive) and 0.55% (inactive)
CCCCCCCc1ccc(OC2OC(COC(C)=O)C(OC(C)=O)C(OC(C)=O)C2OC(C)=O)cc1 (configuration not stated),-7% (inactive) and -26.1% (inactive),-12.1% (inactive) and 13.8% (inactive),-30.4% (inactive) and 1.4% (inactive),-7.45% (inactive) and 37.9% (inactive),5.55% (inactive) and 9.7% (inactive),-6% (inactive) and 10.6% (inactive)
CC1C2C=CC(C2)C1C(=O)O (configuration not stated),5.15% (inactive) and 13.9% (inactive),28.8% (inactive) and 5.1% (inactive),-0.05% (inactive) and 5.85% (inactive),-42% (inactive) and 9.65% (inactive),7.8% (inactive) and -1.95% (inactive),7.1% (inactive) and 11.2% (inactive)
CC(N)(CCO)C(=O)O (configuration not stated),1.25% (inactive) and -1.8% (inactive),11.9% (inactive) and -3% (inactive),-5.95% (inactive) and -19.4% (inactive),1.4% (inactive) and -18% (inactive),-5.5% (inactive) and 8.75% (inactive),3.95% (inactive) and 7.2% (inactive)
CCCCC(CC)CCC(C)OC(=O)CCl (configuration not stated),15.4% (inactive) and 0.5% (inactive),-2.8% (inactive) and -6.75% (inactive),2.5% (inactive) and -19.6% (inactive),-36.4% (inactive) and -22.6% (inactive),-6.25% (inactive) and -15.2% (inactive),-1.9% (inactive) and 10.2% (inactive)
Nc1ccc2ccc(O)cc2c1,24.8% (inactive) and 29.8% (inactive),-0.5% (inactive) and 8.5% (inactive),24.9% (inactive) and 16.8% (inactive),21.8% (inactive) and -22.2% (inactive),13.6% (inactive) and 25.8% (inactive),19% (inactive) and 24.6% (inactive)
C=CCC(N)C(=O)O (configuration not stated),-11.9% (inactive) and -1% (inactive),-20.6% (inactive) and -4.45% (inactive),4.95% (inactive) and -1.85% (inactive),13.5% (inactive) and 2.3% (inactive),-10.6% (inactive) and 8.3% (inactive),-1.7% (inactive) and -3% (inactive)
CC1CC(=O)C2CC1C2(C)C (configuration not stated),18% (inactive) and 27.3% (inactive),-9.05% (inactive) and 0.3% (inactive),-2.15% (inactive) and 11.7% (inactive),-0.85% (inactive) and 12.1% (inactive),6% (inactive) and 14.1% (inactive),-6.1% (inactive) and 23.9% (inactive)
CN(C)N=Nc1ccc(C(=O)O)cc1,27.6% (inactive) and 12.6% (inactive),22.1% (inactive) and -1.3% (inactive),28.6% (inactive) and 20.9% (inactive),-0.05% (inactive) and -0.65% (inactive),16.9% (inactive) and -21.1% (inactive),26.6% (inactive) and 7.65% (inactive)
OCCCc1ccncc1,-6.05% (inactive) and -8.55% (inactive),-4.65% (inactive) and -4.7% (inactive),2.9% (inactive) and 4.75% (inactive),8.7% (inactive) and -7.9% (inactive),3.25% (inactive) and -0.55% (inactive),12.2% (inactive) and 7.85% (inactive)
